The source of these data is PubChem BioAssay (NCI).

Molecules are shown by their SMILES. Compounds without any hit were thinned out: in the full panel of roughly 79,000, 15% have a hit. A number with no mark means an inactive call. The source made the active and inactive calls. Cut-off read from the data, not from the text of the source: active = growth inhibition above about 70%; inactive = the rest.

Test [1] can be described thus: NCI Yeast Anticancer Drug Screen. Data for the rad50 strain (AID 155).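 Note: 0% = growth of vehicle-only cultures of the same strain.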 Conditions: S. cerevisiae rad50 strain growth inhibition, stronger effect = higher value. In a few lines: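 Vehicle-treated cultures provide the reference for the growth inhibition reported for compound-exposed, repair-deficient yeast.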
A short description of test [2]: NCI Yeast Anticancer Drug Screen. Data for the mec2-1 strain (AID 157). Conditions: S. cerevisiae mec2-1 strain, stronger effect = higher value. In a few lines: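 Mutant yeast (mec2-1) grown with compound; growth inhibition relative to vehicle control reported.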
Test [3] is described as follows: NCI Yeast Anticancer Drug Screen. Data for the sgs1 mgt1 strain (AID 161).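 Note: 0% = growth of cultures given vehicle only.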 The settings on record: S. cerevisiae sgs1 mgt1 strain, stronger effect = higher value. In a few lines:
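Yeast cells carrying a defined DNA-repair defect were exposed to test compounds. Growth inhibition was measured relative to vehicle-treated controls.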

Test [4] is described as follows: NCI Yeast Anticancer Drug Screen. Data for the cln2 rad14 strain (AID 165).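 Note: 0% = growth equal to vehicle treated cultures.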 The settings on record: S. cerevisiae cln2 rad14 strain, stronger effect = higher value. The essentials:
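Readout is yeast growth inhibition versus vehicle-treated controls, using a strain with cln2 and rad14 alterations exposed to compound.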

Test [5] can be described thus: NCI Yeast Anticancer Drug Screen. Data for the bub3 strain (AID 167). The settings on record: S. cerevisiae bub3 mutant strain, stronger effect = higher value. The essentials:
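Mutant yeast screening strain plus compound; vehicle-treated cultures serve as the 0% inhibition reference.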

A short description of test [6]: NCI Yeast Anticancer Drug Screen. Data for the mlh1 rad18 strain (AID 175). Conditions: S. cerevisiae mlh1 rad18 strain growth inhibition, stronger effect = higher value. In a few lines: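 Genetically defined yeast (DNA repair-deficient) exposed to compounds; growth inhibition determined relative to vehicle.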
The mark [7] stands for this setting: at 5.0 µM (retest, dose inferred, filed as 0.5).
[8] abbreviates: at 50.0 µM (retest, dose inferred, filed as 5.0).

As to `O=C(c1ccccc1)N1CCCCC1`, the growth inhibition was -1% in test [1] (setting [7]); 33% in test [1] (setting [8]); 81.5% (active) in test [1] (at 50.0 µM); 0% in test [2] (setting [7]); 5% in test [2] (setting [8]); -1.55% in test [2] (at 50.0 µM). Moreover, the growth inhibition is -2% in test [3] (setting [7]); 3% in test [3] (setting [8]); 23.9% in test [3] (at 50.0 µM); 2% in test [4] (setting [7]); 3% in test [4] (setting [8]); 48% in test [4] (at 50.0 µM). For the same compound, the growth inhibition was -2% in test [5] (setting [7]); 3% in test [5] (setting [8]); 15.5% in test [5] (at 50.0 µM); 0% in test [6] (setting [7]); 6% in test [6] (setting [8]); 47% in test [6] (at 50.0 µM).

With `Cc1ccc(S(=O)(=O)Nn2c(S)c(C#N)c(-c3ccc(Cl)cc3)c(C#N)c2=O)cc1`, the growth inhibition in test [1] (setting [7]) was 29%; in test [1] (setting [8]), 73% (active); in test [1] (at 50.0 µM), 55.6%; in test [2] (setting [7]), 17%; in test [2] (setting [8]), 66%; in test [2] (at 50.0 µM) it was 75.2% (active). The growth inhibition in test [3] (setting [7]) is 19%; in test [3] (setting [8]), 91% (active); in test [3] (at 50.0 µM) it was 81.8% (active); in test [4] (setting [7]), 40%; in test [4] (setting [8]) it was 56%; in test [4] (at 50.0 µM), 32.4%. Besides, the growth inhibition in test [5] (setting [7]) is 45%; in test [5] (setting [8]), 79% (active); in test [5] (at 50.0 µM), 65.9%; in test [6] (setting [7]) it was 24%; in test [6] (setting [8]), 56%; in test [6] (at 50.0 µM), 73.8% (active).

Regarding `Cc1ccc(COCO)c(O)c1`, the growth inhibition was -1% in test [1] (setting [7]); -8% in test [1] (setting [8]); -6.7% in test [1] (at 50.0 µM); 0% in test [2] (setting [7]); 2% in test [2] (setting [8]); 35.8% in test [2] (at 50.0 µM). Besides, the growth inhibition was 2% in test [3] (setting [7]); -4% in test [3] (setting [8]); -10.8% in test [3] (at 50.0 µM); -7% in test [4] (setting [7]); -3% in test [4] (setting [8]); -18.1% in test [4] (at 50.0 µM). Besides, the growth inhibition is -3% in test [5] (setting [7]); -4% in test [5] (setting [8]); -0.15% in test [5] (at 50.0 µM); -1% in test [6] (setting [7]); -4% in test [6] (setting [8]); -16.4% in test [6] (at 50.0 µM).

In the case of `O=[N+]([O-])c1ccc(Sc2c3ccccc3nc3ccccc23)nc1`, the growth inhibition was 94% (active) in test [1] (setting [7]); 99% (active) in test [1] (setting [8]); 98.3% (active) in test [1] (at 50.0 µM); 82% (active) in test [2] (setting [7]); 99% (active) in test [2] (setting [8]); 97.5% (active) in test [2] (at 50.0 µM). Further, the growth inhibition in test [3] (setting [7]) is 62%; in test [3] (setting [8]), 99% (active); in test [3] (at 50.0 µM) it was 97.7% (active); in test [4] (setting [7]), 83% (active); in test [4] (setting [8]) it was 98% (active); in test [4] (at 50.0 µM), 96.7% (active). Besides, the growth inhibition in test [5] (setting [7]) is 49%; in test [5] (setting [8]) it was 99% (active); in test [5] (at 50.0 µM) it was 96.5% (active); in test [6] (setting [7]), 66%; in test [6] (setting [8]), 99% (active); in test [6] (at 50.0 µM) it was 97.2% (active).
